Data published in PubChem BioAssay AID1626 (SRMLSC, 2009).
In all, about 220,000 compounds went through this assay and about 2,000 (0.91%) were called active. Another 2% or so got no clear call; they are omitted. Rule as the data show it: inconclusive = inhibition above about 80% without an active follow-up result; inactive = below that; test concentration not stated here. Not all results are given here. Potency and affinity values are given separately.

Assay: M. tuberculosis H37Rv growth inhibitors, H37Rv strain (AID 1626);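 also: bacteria incubated seven days before Alamar blue readout; 0% = bacteria only wells and 100% = bacteria with antibiotic wells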
Settings: stronger effect = higher value, concentration not given here
In the case of Cc1n[nH]c(=O)nc1NCc1ccc(Cl)cc1, the inhibition was 0.09% (inactive). In the case of CC(C)(C)NC(=O)COC(=O)CCC(=O)c1ccc(F)cc1, the inhibition was -0.61% (inactive). In the case of Cc1ccc(/C=N/NC(=O)CNC(=O)c2ccc(S(=O)(=O)N(C)C)cc2)cc1, the inhibition was -4.56% (inactive). With Cc1ccnc(NS(=O)(=O)c2ccc(NC(=O)/C=C/c3cccs3)cc2)n1 the inhibition was 11.1% (inactive). With CCOC(=O)C1C(c2ccccc2)NC(=S)NC1(C)O (stereo not given) the inhibition was 1.27% (inactive). For COc1ccc(Nc2ncc(C(=O)O)c3ccccc23)cc1, the inhibition was 5.05% (inactive). For Cc1cc2ccc(C)c(C)c2nc1SCC(=O)c1cccs1, the inhibition was -3.91% (inactive). For Nc1nc(NCC2CCCO2)nc(NCC2CCCO2)c1[N+](=O)[O-] (stereo not given), the inhibition was -0.89% (inactive). With O=C(CCCCCN1C(=O)C2C3C=CC(C3)C2C1=O)Nc1nccs1 (stereo not given) the inhibition was -6.21% (inactive). With CCc1cccc(C)c1NC(=S)N1CCCCC1c1cccnc1 (stereo not given) the inhibition was 1.2% (inactive). For CC(C)COC(=O)C(C#N)c1nc2ccccc2nc1N1CCN(Cc2ccc3c(c2)OCO3)CC1 (stereo not given), the inhibition was 2.75% (inactive). In the case of COC(=O)C(C#N)c1nc2ccccc2nc1N1CCN(Cc2ccc3c(c2)OCO3)CC1 (stereo not given), the inhibition was -4.28% (inactive). In the case of CC(N=C1NC(C)(C)Cc2ccccc21)C(=O)O (stereo not given), the inhibition was -3.94% (inactive). In the case of Cn1c(Cn2c(=O)sc3ccccc32)nnc1SCC(=O)NC1CCCC1, the inhibition was -8.44% (inactive). For Cc1cc(C)n(C(=O)c2ccccc2[N+](=O)[O-])n1, the inhibition was 6.43% (inactive). For Cc1cc(C)n(C(=O)c2ccc([N+](=O)[O-])cc2N)n1, the inhibition was -10.3% (inactive). For CC1C=CCC2C(=O)N(c3ccc(Cl)cc3O)C(=O)C12 (stereo not given), the inhibition was 10.7% (inactive). For COc1ccc2nc(/N=C(\N)NC(=O)C(C)(C)C)nc(C)c2c1, the inhibition was 14.9% (inactive). In the case of Cc1ccc2nc(/N=C(\N)NC(=O)N3c4ccccc4Sc4ccccc43)nc(C)c2c1, the inhibition was 94.5% (inactive). With COc1ccc(CN(CC2CCC(C(=O)O)CC2)C(=S)Nc2cc(C)ccc2C)cc1 (stereo not given) the inhibition was 4.91% (inactive). With O=C(NC1CSC/C1=N\O)c1ccccc1 (stereo not given) the inhibition was -2.37% (inactive). For COc1ccccc1/C=C/C(=O)c1ccccc1, the inhibition was 5.69% (inactive). For O=C(/C=C/c1ccccc1Cl)c1ccc(O)cc1, the inhibition was 36.8% (inactive). With COc1ccc(/C=C/C(=O)c2ccc(Cl)cc2)c(OC)c1 the inhibition was 7.24% (inactive). For COc1ccccc1/C=C/C(=O)c1ccc(Cl)cc1, the inhibition was 19.9% (inactive). For Cc1nc2nc(SCC(=O)C(C)(C)C)[nH]c2cc1Br, the inhibition was -3.7% (inactive). For CC(C)(C)c1cc(NC(=O)c2cccc([N+](=O)[O-])c2)no1, the inhibition was 4.63% (inactive). With CC1(c2nnc(-c3ccccc3)o2)CC(c2ccc(F)cc2)=NO1 (stereo not given) the inhibition was -2.41% (inactive). With CCOC(=O)c1ccc(N=c2sc(C(=O)OC)cc(=O)n2-c2ccc(C(=O)OCC)cc2)cc1 the inhibition was 63.5% (inactive). In the case of COC(=O)c1ccc(N=c2sc(C(=O)OC)cc(=O)n2C)cc1, the inhibition was 7.67% (inactive). In the case of COc1c(F)c(F)c(C(=O)O)c(Nc2cc(C)cc(C)c2)c1F, the inhibition was -9.39% (inactive). In the case of O=c1cc(-c2ccccc2F)oc2ccccc12, the inhibition was -6.27% (inactive). In the case of O=c1cc(-c2ccc(F)cc2)oc2ccccc12, the inhibition was -4.83% (inactive). In the case of N#Cc1cccc(NC(=O)CC2CCCCC2)c1, the inhibition was 1.61% (inactive). In the case of Cc1ccc(N2C(=O)NC(=O)/C(=C\c3ccc(N4CCOCC4)cc3)C2=O)cc1, the inhibition was -2.37% (inactive). For CS(=O)(=O)N1CCn2c1nc1ccccc12, the inhibition was -12.2% (inactive). With CC1=C(C#N)C(c2cccnc2)C2=C(CC(c3ccc(Cl)cc3)CC2=O)N1 (stereo not given) the inhibition was 5.84% (inactive). In the case of COc1ccc(C2C(C#N)=C(C)NC3=C2C(=O)CC(C)(C)C3)cc1 (stereo not given), the inhibition was 6.62% (inactive). With COC(=O)C1=C(C(=O)OC)[C@@H]2N(Cc3ccccc3)c3ccccc3[C@@]23C[C@@H](C(=O)OC)N(C(=O)NC2CCCCC2)C3=N1 the inhibition was -1.86% (inactive). With CC(=O)c1ccc(NC(=O)C2CC(=O)N(Cc3ccccc3)C2)cc1 (stereo not given) the inhibition was -1.96% (inactive). With CCOc1nc(-c2ccc(Cl)cc2)nc2ccccc12 the inhibition was -0.59% (inactive). In the case of O=C(CCl)N(Cc1ccccc1)c1ccccc1, the inhibition was 77.7% (inactive). With O=C(N(c1ccccc1)c1ccccc1)N(c1ccccc1)c1ccccc1 the inhibition was -4.02% (inactive). With O=C(CCl)N(c1ccc(Cl)cc1)c1c[nH]c2ccccc12 the inhibition was 75.3% (inactive). In the case of CC(=O)N(c1ccc(Cl)cc1)c1c[nH]c2ccccc12, the inhibition was -5.95% (inactive). In the case of CCn1cc(-c2cc(C(F)(F)F)n3nc(C(=O)O)cc3n2)c(C)n1, the inhibition was -10.8% (inactive). With COc1ccc(C)cc1NC(=O)C1CCCCC1C(=O)O (stereo not given) the inhibition was -8.21% (inactive). In the case of CCOC(=O)C(NCc1ccc(F)cc1)(NC(=O)c1ccccc1)C(F)(F)F (stereo not given), the inhibition was -7.14% (inactive). In the case of COc1cccc(NCc2cc3c(C(C)(C)C)nn(-c4ccccc4)c3[nH]c2=O)c1, the inhibition was -5.67% (inactive). In the case of CCc1ccc(NCc2cc3c(C)nn(-c4ccccc4)c3[nH]c2=O)cc1, the inhibition was 26% (inactive). For CCOc1cccc(NCc2cc3c(C(C)(C)C)nn(-c4ccccc4)c3[nH]c2=O)c1, the inhibition was 70.7% (inactive). For Cc1nn(-c2ccccc2)c2[nH]c(=O)c(CNCCN3CCOCC3)cc12, the inhibition was 3.32% (inactive). For Cc1nn(-c2ccccc2)c2[nH]c(=O)c(CNCc3ccc4c(c3)OCO4)cc12, the inhibition was -1.83% (inactive). With CC(C)(C)c1nn(-c2ccccc2)c2[nH]c(=O)c(CNc3ccc4c(c3)OCCO4)cc12 the inhibition was 4.42% (inactive). In the case of Cn1c(O)c(N=NC(=O)c2ccccc2O)c2ccccc21, the inhibition was -0.85% (inactive). For Cc1cc(C2(c3ccc(O)c(C)c3)OC(=O)c3ccccc32)ccc1O, the inhibition was -1.73% (inactive). In the case of CC/C(C)=C1\SC(N2CCOCC2)=NC1=O, the inhibition was 1.74% (inactive). With Cc1cc(C)nc(N2CCC(C(=O)NCc3ccccc3F)CC2)n1 the inhibition was -8.28% (inactive). For CC(=O)Nc1ccn(-c2ccccc2)n1, the inhibition was 0.92% (inactive). In the case of O=C(Nc1ccn(-c2ccccc2)n1)c1ccccc1Br, the inhibition was 1.33% (inactive). In the case of CC(C)(C)C1CCc2sc(-c3nnc(CCl)o3)cc2C1 (stereo not given), the inhibition was 43.6% (inactive). For COc1cc2[nH]c(=O)n3nc(-c4ccccc4)nc3c2cc1OC, the inhibition was -2.98% (inactive). With Cc1nc(N)nc(Cl)c1Cc1ccc(Cl)cc1 the inhibition was 3.47% (inactive). With Cc1nc2ccc(Cl)cc2nc1C the inhibition was -12.2% (inactive). In the case of COC(=O)/C(C#N)=C/c1c[nH]c2ccccc12, the inhibition was 7.57% (inactive). For CCCCCn1c(=O)c(C(=O)Nc2ccccc2S(N)(=O)=O)c(O)c2ccccc21, the inhibition was 6.87% (inactive). For CCCCCCn1c(=O)c(C(=O)Nc2c(C)n(C)n(-c3ccccc3)c2=O)c(O)c2ccccc21, the inhibition was -5.05% (inactive). In the case of CCCCn1c(=O)c(C(=O)Nc2ccsc2C(=O)OC)c(O)c2ccccc21, the inhibition was 1.97% (inactive). For CCCCn1c(=O)c(C(=O)Nc2ccccc2)c(O)c2ccccc21, the inhibition was -1.05% (inactive). With CCN(CC)S(=O)(=O)c1cc(C(=O)OCC(=O)NC(=O)c2cccn2C)ccc1C the inhibition was -5.23% (inactive). With O=C(CCNc1ccc(F)cc1)c1cc2ccccc2o1 the inhibition was -9.46% (inactive). For Cn1cc(Br)c(C(=O)NNC(=O)c2ccc(Br)cc2)n1, the inhibition was 6.79% (inactive). For CCN(CC)c1ccc(NC(=O)CCCCCN2C(=O)c3ccccc3C2=O)cc1, the inhibition was -10.5% (inactive). For CCN(CC)c1ccc2c(c1)C(=O)N(C)C2=O, the inhibition was 7.2% (inactive). With O=C(Nc1ccc2oc(-c3ccccc3Cl)nc2c1)c1cncc(Br)c1 the inhibition was -3.07% (inactive). For Brc1ccc(-c2csc(/N=C/N3CCCC3)n2)cc1, the inhibition was 64.4% (inactive). With CN(C)/C=N/c1nc(-c2ccc3c(c2)OCO3)cs1 the inhibition was -11.6% (inactive). For COc1ccc(CNC(=O)C2C3C=CC4(CN(Cc5cccnc5)C(=O)C24)O3)cc1 (stereo not given), the inhibition was -7.2% (inactive). For COc1ccc(NC(=O)C(=O)N/N=C(\C)CC(=O)Nc2ccccn2)c(OC)c1, the inhibition was -16.2% (inactive). In the case of NS(=O)(=O)c1ccc(NC(=O)CCC2CCCCC2)cc1, the inhibition was -3.12% (inactive). In the case of O=C(CCc1ccc(Oc2cc([N+](=O)[O-])cc([N+](=O)[O-])c2)cc1)N1CCCCC1, the inhibition was 3.78% (inactive). In the case of CC1CCN(C(=O)CCc2ccc(Oc3cc([N+](=O)[O-])cc([N+](=O)[O-])c3)cc2)CC1, the inhibition was 71.9% (inactive). With CC1(C)S/C(=N/N=C/c2ccco2)NC1=O the inhibition was 3.45% (inactive). For CCOc1ccc(-n2c(N)c(C(=O)N3CCN(C)CC3)sc2=S)cc1, the inhibition was 2.86% (inactive). With CN(C)S(=O)(=O)N1CCN(c2ccc([N+](=O)[O-])c(N3CCOCC3)c2)CC1 the inhibition was 6.14% (inactive). With Cc1c(O)ccc(-c2n[nH]c(C(=O)O)c2-c2nc3ccccc3s2)c1O the inhibition was -16.8% (inactive). With O=C(CC(Sc1n[nH]c(-c2ccccc2)n1)c1ccccc1)NCc1ccccc1 (stereo not given) the inhibition was -4.33% (inactive). With O=C(NCc1c(F)cccc1F)c1cc(COc2c(F)cccc2F)on1 the inhibition was 4.13% (inactive). With COC(=O)OCC12CCC(O1)C1(C)C(=O)OCC21 (stereo not given) the inhibition was 2.41% (inactive). With COC(/C=C/Nc1ccc(Br)cc1)=C(C#N)C#N the inhibition was -3.61% (inactive). In the case of CC1CCN(CCC(=O)NN)CC1, the inhibition was 1.23% (inactive). For CCOC(=O)/C(C#N)=N/Nc1ccccc1OC, the inhibition was 12.6% (inactive). For COc1ccc(-c2cc(C3CCN(c4cc(Cl)nc(N)n4)CC3)[nH]n2)cc1, the inhibition was 4.7% (inactive). In the case of Nc1nc(Cl)cc(N2CCC(c3cc(-c4ccc(Cl)cc4Cl)n[nH]3)CC2)n1, the inhibition was 8.57% (inactive). For O=c1c2c3c(sc2nc2n1N=C(c1cccs1)CS2)CCCC3, the inhibition was 3.06% (inactive).
